Shown are actives, neighbours in structure and some others; about 1.1% of the full set was active somewhere.
Eya2 inh – qHTS Assay for Inhibitors of the Phosphatase Activity of Eya2; Protein phosphatase EYA2 (Homo sapiens), O00167; actives 0.006% (n = 330,000); recombinant Eya2, OMFP fluorescence dephosphorylation (OMFP is methylfluorescein phosphate); Potency, µM (highest dose often 76.9 µM), without a hit: top-dose activity, negative = inhibition, most hits filed as inhibitors; further: potency means the concentration at half of the fitted maximal effect; on the % scale 0 is the no-effect control and ±100 the full control effect
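Eya2 protein (added as 0.2 uM solution) was preincubated with compound for 10 min at ambient temperature in 50 mM HEPES pH 7.5, 50 mM NaCl, 5 uM MgCl2, 0.05% BSA, 1 mM DTT. OMFP (added at 50 uM) then reacted 10 min; fluorescence read at 485/525 nm.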
RGS4 inhibitor – Inhibitors of Regulator of G Protein Signaling (RGS) 4: qHTS. Transcreener GDP fluorescence polarization, RGS4-accelerated GTP hydrolysis. AID 504845, 2011. actives 0.039% (n = 390,000). Potency, µM (highest dose often 114 µM), inactives show at the highest dose activity change, negative = inhibition, hits mostly inhibitors; further: potency means the concentration at half of the fitted maximal effect; on the % scale 0 is the no-effect control and ±100 the full control effect; nearly all actives have a fitted effect of over 75% in size
Target sequence (P49798 whole entry, looked up): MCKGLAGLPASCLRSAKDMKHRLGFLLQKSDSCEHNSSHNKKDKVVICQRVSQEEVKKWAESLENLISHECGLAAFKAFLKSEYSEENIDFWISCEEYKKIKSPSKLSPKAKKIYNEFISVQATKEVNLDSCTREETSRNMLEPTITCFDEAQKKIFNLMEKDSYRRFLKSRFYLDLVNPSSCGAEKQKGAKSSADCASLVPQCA
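MLSMR compounds (23 nl, pin-transferred) preincubated 10 min at room temperature with a 500nM (2x) first reagent, then RGS4 at 900nM (2x) plus Transcreener GDP mix added; fluorescence polarization (620/688 nm) read before and after 90 min at 30 °C.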
IDH1 R132H inh – qHTS for Inhibitors of mutant isocitrate dehydrogenase 1 (IDH1): qHTS; AID 602179, 2012; actives 0.093% (n = 390,000); Isocitrate dehydrogenase [NADP] cytoplasmic (Homo sapiens), O75874; IDH1-R132H enzyme, NADPH consumption, diaphorase/resazurin fluorescence; Potency, µM (top dose mostly 76.6 µM), without a hit: at the highest dose activity change, negative = inhibition, usual class: inhibitors; further: potency means the concentration at half of the fitted maximal effect; on the % scale 0 is the no-effect control and ±100 the full control effect; nearly all actives have a fitted effect of over 65% in size
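IDH1-R132H (0.5 ug/mL) preincubated 30 min with compound, then NADPH (0.016 mM) and alpha-KG (2 mM) added; 80 min at RT, pH 7.5. Remaining NADPH coupled via diaphorase/resazurin to fluorescence (540/590 nm); concentration-response curves normalized to no-enzyme control.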
TrxR1 inh-1 – qHTS Assay for Inhibitors of Mammalian Selenoprotein Thioredoxin Reductase 1 (TrxR1): qHTS; recombinant rTrxR1, NADPH fluorescence consumption, selenite substrate; AID 588453, 2011; actives 1% (n = 390,000); Potency, µM (series often up to 114 µM), for inactives: at the top dose activity change, negative = inhibition, most hits filed as inhibitors; Thioredoxin reductase 1, cytoplasmic (Rattus norvegicus), O89049; further: potency means the concentration at half of the fitted maximal effect; on the % scale 0 is the no-effect control and ±100 the full control effect; nearly all actives have a fitted effect of over 65% in size
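Rat TrxR1 (90 nM in the dispensed reagent) was pre-reduced with 400 uM NADPH for 5 min at room temperature, then incubated with compound for 15 min. After 400 uM selenite was added, NADPH fluorescence (Ex 340/Em 450 nm) was followed for 8 min.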
TrxR1 substrate – qHTS Assay for Substrates of Mammalian Selenoprotein Thioredoxin Reductase 1 (TrxR1): qHTS; purified TrxR1 substrate turnover, NADPH consumption readout; Potency, µM (highest dose often 114 µM), for inactives: at the highest dose activity change, negative = substrate turnover; actives 0.01% (n = 390,000); AID 588456, 2011; further: potency means the concentration at half of the fitted maximal effect; on the % scale 0 is the no-effect control and ±100 the full control effect; nearly all actives have a fitted effect of over 50% in size
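Rat TrxR1, dispensed at 90 nM, was prereduced with 400 uM NADPH (final) for 5 min at ~22 deg C, then incubated with compound 15 min before 400 uM selenite. A first-read NADPH fluorescence drop versus no-compound background flagged substrates.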
TRb SRC2 Alpha – Protein Interaction Secondary Assay for Inhibitors of the Interaction of Thyroid Hormone Receptor and Steroid Receptor Coregulator 2, Alpha Screen; AID 2444, 2010; AlphaScreen TRb LBD-SRC2 peptide binding, luminescence; shares compounds with TrxR1 inh-1; actives 50% (n = 30); Potency, µM; calls by dose curve
HepG2 tox – Cell Viability Secondary Assay for Inhibitors of the Interaction of Thyroid Hormone Receptor and Steroid Receptor Coregulator 2. shares compounds with TrxR1 inh-1. HepG2 viability, ATP luminescence (CellTiter-Glo), 72 h. Potency, µM. actives 50% (n = 40). AID 2447, 2010; calls by dose curve
AR SRC2 FP – Androgen Receptor Selectivity Assay for Inhibitors of the Interaction of Thyroid Hormone Receptor and Steroid Receptor Coregulator 2 | shares compounds with TrxR1 inh-1 | AR-LBD Tx-SRC2-3 fluorescence polarization, 3 h | 25 tested, under 10 active | calls only; call rule not given here
PPARg-DRIP2 inh – PPAR gamma Selectivity Assay For Inhibitors of the Interaction of Thyroid Hormone Receptor and Steroid Receptor Coregulator 2; shares compounds with TrxR1 inh-1; PPARg LBD / Texas Red DRIP-2 peptide, fluorescence polarization, 3 h; Potency, µM; 25 tested, under 10 active; AID 2449, 2010; calls by dose curve
Target sequence (P37231 whole entry, looked up, the tested form may be a part): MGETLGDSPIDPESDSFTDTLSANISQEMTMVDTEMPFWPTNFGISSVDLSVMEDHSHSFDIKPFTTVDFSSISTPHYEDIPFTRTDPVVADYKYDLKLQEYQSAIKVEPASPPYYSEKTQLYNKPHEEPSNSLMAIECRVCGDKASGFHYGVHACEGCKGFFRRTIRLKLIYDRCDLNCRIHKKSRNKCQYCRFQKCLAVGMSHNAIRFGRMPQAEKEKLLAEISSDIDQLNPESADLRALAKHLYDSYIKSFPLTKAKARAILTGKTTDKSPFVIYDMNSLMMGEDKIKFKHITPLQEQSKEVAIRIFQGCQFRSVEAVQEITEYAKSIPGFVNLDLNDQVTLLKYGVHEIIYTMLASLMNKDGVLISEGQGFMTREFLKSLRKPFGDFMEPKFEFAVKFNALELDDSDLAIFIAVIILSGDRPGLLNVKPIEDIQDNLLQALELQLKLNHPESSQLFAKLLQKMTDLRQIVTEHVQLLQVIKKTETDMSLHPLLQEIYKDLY
VDR-SRC2 FP sel – Vitamin D Receptor Selectivity Assay for Inhibitors of the Interaction of Thyroid Hormone Receptor and Steroid Receptor Coregulator 2. shares compounds with TrxR1 inh-1. VDR LBD/SRC2-3 peptide, fluorescence polarization, 3 h. Potency, µM. 25 tested, under 10 active; calls by dose curve
TRb-SRC2 FP Fluo – Secondary Confirmation Assay for Inhibitors of the Interaction of Thyroid Hormone Receptor and Steroid Receptor Coregulator 2, Fluorescein Fluoroprobe; Potency, µM; TRb LBD / fluorescein-SRC2 peptide, fluorescence polarization; shares compounds with TrxR1 inh-1; 20 tested, under 10 active; call rule not given here
GR inh – qHTS Assay for Inhibitors of Mammalian Selenoprotein Thioredoxin Reductase 1 (TrxR1): Counterassay in Glutathione Reductase (GR) | purified GR, DTNB reduction absorbance 405 nm kinetic | 55 tested, under 10 active | activity change, negative = inhibition, % at 57.1 µM | shares compounds with TrxR1 inh-1 | AID 652020, 2013
TrxR1 inh-2 – qHTS Assay for Inhibitors of Mammalian Selenoprotein Thioredoxin Reductase 1 (TrxR1): Hit Validation in Primary Screen; recombinant TrxR1, NADPH fluorescence consumption, selenite substrate; Potency, µM, usual class: inhibitors; shares compounds with TrxR1 inh-1; actives 50% (n = 55); AID 652023, 2013
TrxR1 insulin – qHTS Assay for Inhibitors of Mammalian Selenoprotein Thioredoxin Reductase 1 (TrxR1): Insulin MOA Assay. shares compounds with TrxR1 inh-1. Potency, µM. actives 20% (n = 55). AID 652037, 2013. TrxR1 Trx-coupled insulin reduction, NADPH absorbance 340 nm;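 active means compounds with a measured potency under 100 micromolar; inconclusive means filed, but no rule given; inactive means potency at or above that, or unmeasurable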
TrxR1 inh-3 – qHTS Assay for Inhibitors of Mammalian Selenoprotein Thioredoxin Reductase 1 (TrxR1): DTNB Assay. shares compounds with TrxR1 inh-1. purified TrxR1, DTNB reduction, A412. Potency, µM. actives 90% (n = 55). AID 652256, 2013;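 active means a half-inhibiting concentration could be measured and was below 100 µM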
* = called active by the depositor; i = inactive; ? = inconclusive; · = not tested or not shown; [ ] = remark or other dose. Unless noted, the call rests on the fitted dose curve; in most records, active means well fitted curve in the direction sought with a large enough effect; inconclusive means small, poorly fitted or top-dose-only effect, or another doubt; inactive means no such curve, though single readings can be large; an effect the other way counts as inactive or inconclusive.

SMILES	Eya2 inh	RGS4 inhibitor	IDH1 R132H inh	TrxR1 inh-1	TrxR1 substrate	TRb SRC2 Alpha	HepG2 tox	AR SRC2 FP	PPARg-DRIP2 inh	VDR-SRC2 FP sel	TRb-SRC2 FP Fluo	others
COC(=O)c1ccccc1S(=O)(=O)N(Cc1ccco1)Cc1cc2cc(OC)ccc2[nH]c1=O	10.1%	-33.4%	11.0%	10µM*	24.4%	·	·	·	·	·	·	GR inh=0.0;TrxR1 inh-2=5.97*;TrxR1 insulin=i;TrxR1 inh-3=7.4µM*
CS(=O)(=O)c1ccc(C(=O)OCC(=O)N2CC(=O)Nc3ccccc32)cc1[N+](=O)[O-]	·	-31.2%	·	2.82µM*	0.1%	10.5µM*	15.6µM*	i	15.1µM*	63.6µM*	2.8µM*
Cc1ccc(S(=O)(=O)N2CCN(C(=O)/C=C/c3ccco3)CC2)cc1	-7.8%	-6.1%	4.0%	8.4%[57.1 µM]	6.3%[57.1 µM]	·	·	·	·	·	·
Cc1ccc(CNC(=O)c2ccc(Cl)c(S(=O)(=O)N3CCCCC3)c2)cc1	-25.4%	1.4%	-2.6%	28.0%	-4.4%	·	·	·	·	·	·
COc1cccc(NS(=O)(=O)Cc2ccccc2)c1	6.3%	-6.9%	4.8%	18.7%	7.1%	·	·	·	·	·	·
CCc1c(C)sc(NC(=O)c2cc(CC(C)C)on2)c1C#N	4.3%	-51.3%	17.5%	9.6%[57.1 µM]	-3.3%[57.1 µM]	·	·	·	·	·	·
CC(=O)c1csc(COc2ccccc2)n1	1.7%	17.5%	2.2%	17.3%	2.3%	·	·	·	·	·	·
Cc1ccc(S(=O)(=O)Nc2ccc(S(=O)(=O)N3CCOCC3)cc2)cc1	·	?	5.9%	-7.8%	-8.9%	·	·	·	·	·	·
COc1ccc(CCN(C)C(=O)COC(=O)/C=C/c2ccc(C)o2)cc1OC	17.5%	-39.6%	2.7%	15.8µM*	-13.8%	·	·	·	·	·	·
Cc1ccc(CNC(=O)c2cc3c(=O)n(C)c4ccccc4c3n2C)o1	14.5%	-12.9%	-3.5%	?	6.4%	·	·	·	·	·	·
CCc1c(C(C)S(=O)(=O)c2ccccc2)[nH]c(=O)n1CC (stereo unspecified)	-0.8%	?	4.1%	1.78µM*	-15.7%[57.1 µM]	·	·	·	·	·	·	GR inh=-13.2;TrxR1 inh-2=2.38*;TrxR1 insulin=4µM*;TrxR1 inh-3=0.045µM*
CCOC(=O)C1CCN(C(c2ccccn2)c2c(C)[nH]c3ccccc23)CC1 (stereo unspecified)	13.0%	?	4.3%	2.51µM*	0.7%	·	·	·	·	·	·	GR inh=-25.5;TrxR1 inh-2=1.5*;TrxR1 insulin=i;TrxR1 inh-3=0.194µM*
CS(=O)(=O)c1ccc(C(=O)OCC(=O)Nc2cc(C(F)(F)F)ccc2Cl)cc1[N+](=O)[O-]	·	26.9%	·	8.91µM*	1.3%	16.7µM*	16.8µM*	i	i	?	i
COc1ccc(NC(=O)[C@H](CCS(C)(=O)=O)N2Cc3ccccc3C2=O)c(OC)c1	-11.4%	0.2%	2.7%	4.2%	-2.9%	·	·	·	·	·	·
COc1cc(CN2CCCCC2C(=O)Nc2ccc(Oc3ccccc3)nc2)ccc1O (stereo unspecified)	9.6%	-29.9%	6.8%	12.6µM*	0.8%	·	·	·	·	·	·	GR inh=5.9;TrxR1 inh-2=?;TrxR1 insulin=i;TrxR1 inh-3=0.14µM*
